Measured values: PubChem BioAssay (NCI)
About 83,000 compounds went through this panel and 20% of them were active in at least one assay; those are over-represented in the sample as a whole.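 Results are percent growth after 48 hours of single-concentration exposure. 100 means growth as in untreated cells, lower positive values show inhibition; negative values down to -100 show cell death.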 Values without a mark were called inactive. Activity calls are given as the source filed them. The calls were made as follows: active = growth percent below 10; inactive = the rest.

tested on: TK-10 renal; assay: NCI-60 one-dose screen, 48 h (100 = growth as untreated, 0 = no growth, -100 = all killed); conditions: 10 µM

Compound	growth
Cc1ccc(/C=C/C(=O)c2ccc(NC(=O)CSc3nnc(-c4c[nH]c5ccccc45)n3-c3ccccc3)cc2)cc1	107%
CCCn1c(O)c(N=Nc2nc(-c3cc4ccccc4oc3=O)cs2)c2cc(Br)ccc21	125%
COc1ccc2[nH]c(=O)c(CSc3nccc(-c4ccc(Cl)cc4)n3)cc2c1	19.6%
COc1cc(/C=C/C(=O)c2cc(OC)c(OC)c(OC)c2)ccc1Oc1nc(Nc2ccc(F)cc2)nc(N(C)C)n1	28.6%
c1ccc(C(=C(c2ccc(OCCN3CCCCC3)cc2)c2ccc(OCCN3CCCCC3)cc2)C2CCCC2)cc1	16.6%
Cc1ccc(/C=C(\C#N)n2nnc3c(F)cccc32)cc1	0.416% (active)
O=C1Nc2ccc(F)cc2/C1=C/c1cccc(OCc2ccccn2)c1	80.9%
Cc1ccc(-c2cc(C(=O)N=Nc3c(O)[nH]c4ccc(Br)cc34)c3ccccc3n2)cc1	119%
Cc1cc(C)nc(NS(=O)(=O)c2ccc(N/C(N)=N/c3nccc(-c4ccccc4)n3)cc2)n1	76.4%
COc1ccc(NC(=O)Nc2ccc(OCC(=O)N=Nc3c(O)[nH]c4ccc([N+](=O)[O-])cc34)cc2)cc1	113%
COc1ccc(-c2nc(Nc3ccccc3S(N)(=O)=O)c3ccccc3n2)cc1	67.4%
CCCCCc1ccc(S(=O)(=O)N(C(C)=O)c2cc(-c3csc(N(C)C(C)=O)n3)ccc2N2CCN(C)CC2)cc1	76.7%
NS(=O)(=O)c1ccc(N=Nc2c(O)n(CC(=O)Nc3ccccc3Br)c3ccccc23)cc1	63.3%
CN(C)c1nc(NCCNS(=O)(=O)c2ccc(C(=O)/C=C/c3ccccc3)cc2)nc(Nc2ccc(F)cc2)n1	92.5%
CC1=C2C(=C[C@@](C)(COCOCCCl)[C@@H]2O)C(=O)[C@](C)(O)C12CC2	-1.02% (active)
COC[C@@H](CC(C)C)N=C1NC(=O)/C(=C/c2ccc3ncoc3c2)N1	36.5%
CC1=C2C(=C[C@@](C)(CO)[C@@H]2O)/C(=N\N)[C@](C)(O)C12CC2	1.74% (active)

Compound	growth
CN1CCc2c(sc3ncnc(N/N=C/c4ccc5ccccc5c4)c23)C1	110%
Cc1cccc(-c2nc(Nc3ccccc3C(=O)O)c3ccccc3n2)c1	85.8%
COc1ccc2[nH]c(O)c(N=NC(=O)COc3ccc(NC(=O)Nc4ccc(Cl)cc4)cc3)c2c1	106%
CN1CCN(Cc2ccc(NC(=O)c3cncc(C#Cc4cnc5ccc(N[C@H]6CCOC6)nn45)c3)cc2C(F)(F)F)CC1	-69.8% (active)
N#Cc1c(Cl)nc(SCc2ccc(F)cc2)nc1-c1ccc(F)cc1	98.2%
CONC[C@]1(C)C=C2C(=O)[C@](C)(O)C3(CC3)C(C)=C2[C@H]1O	7.09% (active)
CCCCOc1ccc(Nc2nc3ccccc3nc2Nc2ccc(OCCCC)cc2)cc1	91.9%
C=C1CCC2C3(C)COC(c4cccc(F)c4)OC3CCC2(C)C1CC(O)C1=CCOC1=O (centres undefined)	113%
COc1ccc(/C=N/N=C(\C)c2ccc3c(c2)Nc2ccccc2S3)cc1O	70.6%
O=S(=O)(Nc1ncccn1)c1ccc(-n2c(-c3ccc(Br)cc3)nc(-c3ccccc3)c2-c2ccccc2)cc1	56.7%
C[C@H]1[C@H](C)CC[C@]2(COC(=O)CCC(=O)NCC#CCN3CCNCC3)CC[C@]3(C)C(=CC[C@@H]4[C@@]5(C)CCCNC(C)(C)[C@@H]5CC[C@]43C)[C@H]12	70.9%
CN1CCN(Cc2ccc(C(=O)Nc3cccc(Nc4ccc5c(O)cccc5n4)c3)cc2C(F)(F)F)CC1	-21% (active)
CC(=O)Nc1ccc(-c2cn(-c3cccc(C(=O)Nc4cccc(OC(F)(F)F)c4)c3)nn2)cn1	111%
CCOC(=O)C1=C(N)N(c2ccccc2)C2=C(C(=O)CC(C)(C)C2)C1c1ccccc1OC (centres undefined)	106%
O=c1[nH]c2ccccc2cc1CSc1ccc(Nc2nccc(-c3ccc(C(F)(F)F)cc3)n2)cc1	-6.8% (active)
COC(=O)C[C@](O)(CCCC(C)(C)O)C(=O)O[C@H]1C(OC)=C[C@@]23CCC(=O)N2CCc2cc4c(cc2[C@@H]13)OCO4	101%
COc1ccc2[nH]c(O)c(N=NC(=O)c3cc(-c4ccc(C)cc4)nc4ccccc34)c2c1	117%
